Data on 98 compounds can be found in PubChem BioAssay AID624296 (National Center for Advancing Translational Sciences (NCATS), 2012).

Among all 350,000 compounds or so, about 9,900 (2.8%) were called active. A call without a number means that no potency is given here. About 15% were inconclusive and are not listed. This is one part of a sample in which actives are shown more often than they occur. Calls follow the shape of the dose curve; as a rule, active = well fitted activation curve with a large enough effect; inconclusive = small, poorly fitted or top-dose-only effect; inactive = no such curve, though single readings can be large or run the other way.
Potency is read from the fitted curve at half-maximal effect.

This experiment in a line: A quantitative high throughput screen for small molecules that induce DNA re-replication in MCF 10a normal breast cells. Also: nearly all actives have a fitted effect of over 50% in size. To be noted: MCF 10A DNA re-replication, Hoechst nuclear intensity, 48 h; series mostly up to 46.1 µM.
On to `C[C@H](NC(=O)OC(C)(C)C)c1nnc(SCC(N)=O)o1`, for which the Potency entry is “inactive”. Take `COC(=O)CCCCCN1C(=O)NC(c2ccc(-c3ccccc3)cc2)C(C(=O)OCc2ccccc2)=C1C` (stereo not drawn): the Potency is 3.26 µM (active). Take `COCCOC(=O)c1[nH]c2c(c1C)C(=O)CC(c1ccc(OC)cc1)C2` (stereo not drawn): the Potency entry was “inactive”. As to `COc1ccc(/C=C2/CCCc3ccccc3C2=O)cc1`, the Potency was 1.64 µM (active). With `N#CCCN(C(=O)COC(=O)c1ccc2c(c1)OCCO2)c1ccccc1`, the Potency result is “inactive”. `Cn1c(=O)c2c(nc(Br)n2CCSc2nc3ccccc3o2)n(C)c1=O`: the Potency entry was “inactive”. As for `Cc1cccc(C(=O)N[C@H](C(=O)NCc2cccs2)C(C)C)c1`, the entry is “inactive”; as for `C=CC(=O)Nc1ccc(Nc2ccnc(Nc3ccc(N4CCN(C)CC4)cc3)n2)cc1`, 20.6 µM (active); as for `Cc1cc(C)nc(N/N=C/c2ccncc2)n1`, “inactive”. As for `COc1cccc2cc(S(=O)(=O)c3ccc(C)cc3)/c(=N/NS(=O)(=O)c3ccc(C)cc3)oc12`, the entry is “inactive”. Turning to `CC(C)c1nnc(NC(=O)C2CCCN2S(=O)(=O)c2ccc(Cl)cc2)s1` (stereo not drawn), the Potency result is “inactive”. As for `Cc1c(NC(=O)CN(C)CC(=O)Nc2ccc(F)c(F)c2F)c(=O)n(-c2ccccc2)n1C`, the entry is “inactive”; as for `Clc1ccccc1CSc1nnc(-c2ccco2)c(-c2ccco2)n1`, 18.4 µM (active). As to `O=C(c1cn(-c2ccccc2)nc1-c1cc2ccccc2oc1=O)N1CCOCC1`, the Potency result was “inactive”.

With `COc1cc(OC)cc(C(=O)NC(C(=O)N2CCC2)C(C)C)c1` (stereo not drawn), the Potency entry is “inactive”. `O=C1NC(c2ccccc2)Cc2ccncc21` (stereo not drawn): the Potency result is “inactive”. On to `O=C(CN1C(=O)c2cccc3cccc1c23)Nc1ccccc1`, for which the Potency was 20.6 µM (active). For the compound `COc1ccc(Cl)cc1NC(=O)C1CC(=O)N(c2ccc(F)cc2)C1` (stereo not drawn), the Potency result is “inactive”. For the compound `CN1C(=O)[C@H]2[C@@H](/C=C/c3ccccc3)N3C(=O)CN(Cc4ccc(-c5ccccc5)cc4)C(=O)[C@@]3(C)[C@H]2C1=O`, the Potency entry was “inactive”. Turning to `O=C(C[C@H]1C/C=C\C[C@@H](NC(=O)OCC2c3ccccc3-c3ccccc32)C(=O)O[C@@H](c2ccccc2)CNC1=O)N[C@H](CO)Cc1ccccc1`, the Potency is 10.3 µM (active).

With `CC(=O)c1ccc(OCCCC(=O)Nc2ccc(C)c(S(=O)(=O)N3CCOCC3)c2)cc1`, the Potency result is “inactive”.

Regarding `COc1ccccc1N1CCN(S(=O)(=O)c2ccc(Cl)cc2)CC1`, the Potency entry was “inactive”.

With `Cc1ccc(S(=O)(=O)Nc2ccc(F)c(S(=O)(=O)N3CCOCC3)c2)cc1`, the Potency result was “inactive”. For the compound `COC(=O)COc1cccc2c(=O)n(CC(=O)NCc3ccccc3)ccc12`, the Potency was 2.59 µM (active). For `Cn1c(=O)c2c(SCC(=O)N3CCOCC3)nc(C3CC3)nc2n(C)c1=O`, the Potency entry was “inactive”. Next, `COc1cc(OC)c(C(=O)Nc2ccccc2-c2ccccc2)cc1OC`: 18.4 µM (active); `O=[N+]([O-])c1ccc(C=NN=Cc2ccc([N+](=O)[O-])cc2)cc1`: “inactive”; `CN(CC(=O)Nc1ccc(F)cc1)C(=O)c1ccc(-c2ccc(Cl)cc2)o1`: “inactive”.

Regarding `O=C(Nc1cccnc1)c1ccc(Cl)cc1[N+](=O)[O-]`, the Potency result was “inactive”. Take `O=C(Nc1nnc(SCc2c(Cl)cccc2Cl)s1)C1CCCO1` (stereo not drawn): the Potency is 11.6 µM (active). Next, `CC[C@]12c3[nH]c4cc(CCC(=O)N(C)C)ccc4c3CCN1C(=O)[C@@H](CC(=O)NCCCn1ccnc1)C[C@@H]2C(=O)N1CCN(C(=O)C2CC2)CC1`: “inactive”. Next, `NNc1nc2c(Cl)cccc2s1`: 16.4 µM (active); `CCn1nnc2cc(C(=O)Nc3ccc(C(=O)OC(C)C)cc3)ccc21`: “inactive”. As for `CS(=O)(=O)c1ccc2nc(NC(=O)c3ccc(N4CCCC4=O)cc3)sc2c1`, the entry is “inactive”; as for `O=C(CSc1ncn[nH]1)Nc1ccc(Br)cc1Br`, “inactive”.

Regarding `COc1cc(COCC(O)CN2CCN(Cc3ccc4c(c3)OCO4)CC2)cc(OC)c1OC` (stereo not drawn), the Potency entry was “inactive”. As for `O=C(Nc1cccc2ncccc12)c1ccc(-c2ccc(Cl)cc2Cl)o1`, the Potency result is “inactive”. Regarding `COc1ccc(NC(=O)CSc2nnc(C3CC3)n2C)cc1S(=O)(=O)N1CCCCC1`, the Potency entry was “inactive”. Regarding `O=C1NCC(Nc2ccccc2)C(=O)N1` (stereo not drawn), the Potency entry is “inactive”. Consider `N#Cc1c(/N=C/N2CCCC2)oc(-c2ccccc2)c1-c1ccccc1`, for which the Potency is 9.2 µM (active). For `O=C(Nc1cccc(S(=O)(=O)N2CCCCC2)c1)c1ccc2c(c1)OCO2`, the Potency entry was “inactive”. Take `NC(=O)c1cc(-c2cccnc2)nc2ccc(Br)cc12`: the Potency result is “inactive”. On to `CC(C)=C(NC(=O)c1ccccc1)C(=O)N/N=C(\C)c1ccccc1O`, for which the Potency result is “inactive”.

`NC(=O)C(=O)N/N=C/c1ccc([N+](=O)[O-])o1`: the Potency is 26.6 µM (active). Turning to `Cc1ccc(-n2c(SCC(=O)NCCC3=CCCCC3)nc3n[nH]c(C)c3c2=N)cc1Cl`, the Potency is 16.4 µM (active). Next, `O=C(COC(=O)c1cc(S(=O)(=O)N2CCOCC2)ccc1F)NC1CC1`: “inactive”.

Regarding `COc1ccc(CNC(=O)COC(=O)c2c(C)nn(-c3ccccc3)c2C)cc1OC`, the Potency result is “inactive”. For `Cc1cccc(OCc2nnc(SCn3nnc4ccccc4c3=O)o2)c1`, the Potency entry was “inactive”. Turning to `COc1cc(C(=O)NCC(=O)N2CC=C(c3ccccc3)CC2)cc(OC)c1OC`, the Potency entry is “inactive”. As to `Nc1ccccc1SCc1cc([N+](=O)[O-])cc2c1OCOC2`, the Potency entry was “inactive”. For `CN(c1ccc(OCC(=O)O)cc1)S(=O)(=O)c1ccc2ccccc2c1`, the Potency entry was “inactive”. As for `O=C(/C=C/c1ccco1)NC(=S)Nc1ccccc1Br`, the figure is 20.6 µM (active); as for `C=CCOC(=O)C1=C(C)NC(SCC(=O)OCC)=C(C#N)C1c1ccc(C)cc1` (stereo not drawn), “inactive”; as for `Cc1ccc(NC(=O)C2CC(=O)N(c3ccc4c(c3)OCCO4)C2)cc1S(=O)(=O)N1CCCCCC1` (stereo not drawn), “inactive”. For `Cc1ccc(N2C(=O)S/C(=C/c3cn(C)c4ccccc34)C2=O)cc1`, the Potency result is “inactive”. `CN(C)c1ccc(/C=N/N(Cc2ccccc2)c2ccccc2)cc1`: the Potency result is “inactive”. In the case of `O=C(N/N=C\c1cccnc1)c1cc(-c2ccccc2)nc2c(Cl)cccc12`, the Potency is 7.31 µM (active). Next, `CCCC(O)(c1ccccc1)C(c1ccccc1)c1ccccn1` (stereo not drawn): “inactive”; `COc1ccc(Cl)cc1C(=O)NNC(=S)NC(=O)/C=C/c1ccco1`: “inactive”. Regarding `Cc1ccc(S(=O)(=O)N2CCC(C(=O)N3CCCCCCC3)CC2)cc1`, the Potency result is “inactive”. For `CCN(CC)S(=O)(=O)c1ccc(OC)c(NC(=O)CCc2c(C)noc2C)c1`, the Potency entry was “inactive”. With `Cc1ccc(C(=O)CN2C(=O)NC3(CCOc4ccccc43)C2=O)s1` (stereo not drawn), the Potency result was “inactive”.

For the compound `C=CC(=O)OCCOCCOCCOCCOC(=O)C=C`, the Potency is 5.8 µM (active).

Consider `COc1ccc(/C=C(\C#N)c2c[nH]c3ccccc23)cc1`, for which the Potency is 13 µM (active). With `O=C(OCCOc1ccccc1Cl)c1cc(S(=O)(=O)N2CCCCC2)ccc1N1CCOCC1`, the Potency result was “inactive”. `O=[N+]([O-])c1ccc(O)c(/C=N/Nc2ccccc2[N+](=O)[O-])c1`: the Potency entry was “inactive”. As for `CCC(=O)c1ccc(OCC(=O)N(CC)CC2COc3ccccc3O2)cc1` (stereo not drawn), the Potency result is “inactive”. As for `O=C(COc1ccc(F)cc1Br)NCC1COc2ccccc2O1` (stereo not drawn), the entry is “inactive”; as for `O=C1OC[C@@H]2CCCN2C(=O)[C@H](CC(=O)N(CCO)Cc2ccccc2)C/C=C\CC[C@@H]1Cc1ccc(F)cc1`, “inactive”. Turning to `C=CC[C@H](CC(=O)NCCO)C(=O)N[C@@H](COC(=O)[C@@H](CC=C)Cc1ccc(F)cc1)Cc1c[nH]c2ccccc12`, the Potency result is “inactive”.

With `CCCN(CC1CC1)C(=S)NC(=O)c1ccccc1Br`, the Potency result was “inactive”. Next, `COc1ccc(NC(=O)/C(N=Nc2cccc(S(=O)(=O)Nc3ccc(SC(F)F)cc3)c2)=C(\C)O)cc1`: “inactive”; `Cc1cccn2c(=O)c3cc(C(=O)N4COCC4(C)C)n(C)c3nc12`: “inactive”.

`Cc1ccc(C(=O)NNC(=O)c2ccc3c(c2)OCCO3)cc1`: the Potency entry is “inactive”. Consider `Cc1cccc(-n2ncc(C#N)c2-n2cccc2)c1`, for which the Potency result was “inactive”.

For `CCNc1nc(NCC)nc(N/N=C/c2ccc(O)c(OC)c2)n1`, the Potency entry is “inactive”. As for `COCCNC(=O)COc1ccc(N(C)S(=O)(=O)c2ccc3ccccc3c2)cc1`, the entry is “inactive”; as for `CC(C)CN1CC(C)C(=O)N(c2ccccc2)C1=S` (stereo not drawn), “inactive”; as for `O=c1c(-c2ccccc2)coc2cc(O)ccc12`, “inactive”.

As for `COCCN1C(=O)N[C@@H](c2ccccc2)C(C(=O)OC)=C1C`, the Potency entry is “inactive”.

On to `CC(=O)c1c(N2CCOCC2)nc(=S)n(-c2cc(C)ccc2C)c1C`, for which the Potency is 1.3 µM (active).

Regarding `Cc1ccc(S(=O)(=O)N(C)C)cc1NC(=O)C(C)OC(=O)c1ccc2ccccc2n1` (stereo not drawn), the Potency entry was “inactive”.

`OCc1ccc(-c2ccccc2)c(-c2ccccc2)c1`: the Potency was 23.1 µM (active).

As for `Cc1occc1-c1nnc(SCC(=O)NC2(C#N)CCCC2)n1C`, the Potency entry is “inactive”. In the case of `O=C1c2ccccc2C(=O)C1c1ccccc1F`, the Potency result was “inactive”. Turning to `Cc1cccc(N2O[C@H]3C=CC2CCCC3)n1`, the Potency entry was “inactive”. For the compound `O=C(CSc1nc2[nH]ncc2c(=O)[nH]1)Nc1ccc(F)cc1`, the Potency result was “inactive”. Take `CC(C)(C)c1nnc2sc(SCC(O)=C(C#N)c3nc4ccccc4[nH]3)nn2c1=O`: the Potency entry was “inactive”.

Take `COc1cccc(C(=O)Nc2nc3ccc(S(C)(=O)=O)cc3s2)c1`: the Potency result was “inactive”.

For `CCCCc1ccc(NS(=O)(=O)c2cccc(C(=O)N3CCCN(C)CC3)c2)cc1`, the Potency entry was “inactive”.

`Cc1ccc(NS(=O)(=O)c2ccc(N/N=C/c3ccccc3OCC(=O)O)c([N+](=O)[O-])c2)c(C)c1`: the Potency result is “inactive”. For `CCN(CC(=O)Nc1ccc(NC(C)=O)cc1)C(=O)CSC(=S)N1CCCC1`, the Potency result is “inactive”. As for `O=C(NCc1cccnc1)c1cccnc1Sc1ccc(Cl)cc1`, the entry is “inactive”; as for `CC(C)(C)OC(=O)C[C@@H]1C/C=C\C[C@@H](CC(=O)N[C@H](CO)Cc2ccccc2)C(=O)NC[C@@H](c2ccccc2)OC1=O`, “inactive”; as for `CCOC(=O)CC(=O)CSc1nc(-c2ccccc2)cc(-c2ccc(Cl)cc2)c1C#N`, 11.6 µM (active). As for `COc1ccc(CCNC(=O)CCn2c(=O)c3ccccc3n(CC(=O)NCC3CCCO3)c2=O)cc1OC` (stereo not drawn), the entry is “inactive”; as for `COC(=O)C1=CO[C@@H](O[C@@H]2O[C@H](CO)[C@@H](O)[C@H](O)[C@H]2O)C2C1C[C@H](O)[C@@H]2C` (stereo partly drawn), “inactive”. On to `COc1cc(C)ccc1OCC(=O)OCC(=O)c1ccc[nH]1`, for which the Potency result was “inactive”.
